# Assay outcomes from PubChem BioAssay.
# A selection: hits, their analogues and other compounds. The true share with any hit is near 11%.
# USP17 inh: blocks human USP17 ubiquitin-rhodamine cleavage. A8MUK1. purified USP17, Ub-rhodamine cleavage fluorescence, 3 h. 47,000 compounds, 6.5% hits. inhibition, % at 50 µM
# OTUD3 block: blocks human OTUD3 ubiquitin-rhodamine cleavage | AID 1645858 | inhibition, % at 25 µM | purified OTUD3, Ub-rhodamine fluorescence, 2 h | 47,000 compounds, 0.7% hits | Q5T2D3
# USP28 block: blocks human USP28 ubiquitin-rhodamine cleavage; Q96RU2; purified USP28, Ub-rhodamine cleavage fluorescence, 30 min; inhibition, % at 25 µM; 47,000 compounds, 3% hits; AID 1645857
# Target sequence (Q96RU2 whole entry, looked up): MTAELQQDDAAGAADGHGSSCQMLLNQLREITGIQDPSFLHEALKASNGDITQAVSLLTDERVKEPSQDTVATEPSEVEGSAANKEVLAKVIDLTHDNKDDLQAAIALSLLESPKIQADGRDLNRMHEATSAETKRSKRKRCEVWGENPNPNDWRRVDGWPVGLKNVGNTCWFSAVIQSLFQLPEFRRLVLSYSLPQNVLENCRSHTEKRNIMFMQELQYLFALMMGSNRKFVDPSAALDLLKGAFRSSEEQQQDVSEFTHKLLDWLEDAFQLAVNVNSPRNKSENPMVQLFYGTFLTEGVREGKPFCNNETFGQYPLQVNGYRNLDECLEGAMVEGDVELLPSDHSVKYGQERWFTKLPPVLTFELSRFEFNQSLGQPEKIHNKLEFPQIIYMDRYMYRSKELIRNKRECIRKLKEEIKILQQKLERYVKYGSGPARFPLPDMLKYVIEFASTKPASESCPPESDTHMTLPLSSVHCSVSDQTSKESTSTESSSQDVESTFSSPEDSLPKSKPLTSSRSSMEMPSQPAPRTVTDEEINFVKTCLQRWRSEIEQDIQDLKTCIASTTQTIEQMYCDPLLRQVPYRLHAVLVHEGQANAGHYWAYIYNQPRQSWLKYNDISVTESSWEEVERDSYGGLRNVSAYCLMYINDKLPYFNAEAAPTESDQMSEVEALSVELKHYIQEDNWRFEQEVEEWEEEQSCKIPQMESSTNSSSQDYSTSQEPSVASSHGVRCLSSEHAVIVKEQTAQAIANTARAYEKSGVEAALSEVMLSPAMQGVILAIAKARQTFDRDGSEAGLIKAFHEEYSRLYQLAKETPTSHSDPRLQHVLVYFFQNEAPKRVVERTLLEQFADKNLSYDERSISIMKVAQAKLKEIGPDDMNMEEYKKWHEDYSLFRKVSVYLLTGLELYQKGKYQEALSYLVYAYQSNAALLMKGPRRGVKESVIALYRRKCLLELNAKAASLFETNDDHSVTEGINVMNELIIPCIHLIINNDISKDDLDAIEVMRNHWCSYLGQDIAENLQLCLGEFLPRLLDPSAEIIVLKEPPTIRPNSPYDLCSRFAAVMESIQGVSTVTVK
# USP30 inh: blocks human USP30 ubiquitin-rhodamine cleavage; Q70CQ3; purified USP30, Ub-rhodamine cleavage fluorescence; inhibition, % at 25 µM; 47,000 compounds, 5.3% hits; AID 1645860
# Active calls of the source: *; nt = no result given. No stated cut-off is given here; in the data, active means inhibition above about 30%; inactive means the rest.
SMILES,USP17 inh,OTUD3 block,USP28 block,USP30 inh
COc1ccc(-n2c(C)nnc2-c2cnn(-c3ccccc3)c2N)cc1,-11.1,-4.0,-3.3,-0.9
COc1ccc(-n2nnc(C(=O)Nc3nc(C)c(C)s3)n2)cc1,48.1*,12.4,42.0*,33.7*
Cc1cc2cc(CNC(=O)Cc3ccc([N+](=O)[O-])cc3)ccc2[nH]1,37.5*,9.7,16.5,21.3
O=C(Nc1cc(S(=O)(=O)N2CCOCC2)ccc1N1CCOCC1)c1cc2c(s1)CCCC2,16.4,7.2,8.1,30.3*
Cc1cc(=O)oc2c1c(C)nn2-c1ccc([N+](=O)[O-])cc1,-18.8,-7.5,-19.8,-43.1
COc1ccccc1-c1nc2c3c(C)c(C)n(Cc4cccnc4)c3ncn2n1,-6.0,-11.8,51.4*,-23.6
COc1ccc(Cn2c(SCC(=O)Nc3cc(C)[nH]n3)nc3nccnc3c2=O)cc1,48.3*,6.8,17.0,48.9*
O=C(NCc1ccc2c(c1)OCO2)c1nc(-n2cnnc2)ccc1Br,34.5*,11.0,10.4,39.4*
COc1c(O)cc(CC(=O)O)c(C(C)=O)c1O,81.0*,78.0*,78.7*,33.8*
Cc1nc2c(nnn2C[C@H]2CCCN2C(=O)Cc2ccccc2F)c(=O)[nH]1,1.6,13.6,7.6,25.7
CCc1ccc(NC(=O)CSc2nnc(CNC(=O)c3ccco3)o2)cc1,-5.9,7.2,8.1,-1.4
Cc1ccccc1-c1nc2c3c(C)c(C)n(-c4ccccn4)c3ncn2n1,-33.4,-33.5,-51.0,-167.0
CCCOc1ccc(C(=O)Nc2ccc(S(=O)(=O)Nc3cc(C)nc(C)n3)cc2)cc1,-3.0,57.2*,45.4*,-6.7
COc1ccccc1/C=C(/C(=O)N1CCN(Cc2ccc3c(c2)OCO3)CC1)c1ccccc1,15.2,13.8,14.2,41.8*
COc1ccccc1-c1nc2c3c(ncn2n1)Oc1c(c(C)nn1-c1ccccc1)C3c1cccnc1 (centres undefined),54.2*,2.3,-4.2,8.8
COCCN1C(=O)c2ccccc2C(C(=O)Nc2ccccn2)C1c1cccs1 (centres undefined),-12.7,-6.5,-11.3,-17.2
Cc1ccc(NC(=O)C2C3C=CC4(O3)C2C(=O)N(CCCN2CCN(Cc3ccccc3)CC2)C4C(=O)NC2CCCCC2)cc1C (centres undefined),-3.8,-3.6,-0.1,-0.7
CCc1nnc(-c2csc(S(=O)(=O)NC3CCCC3)c2)o1,10.5,4.6,6.4,13.8
O=[N+]([O-])c1cccc(-c2nnc(-c3ccccn3)o2)c1,-9.1,0.0,-5.8,2.2
COCCn1c(=O)[nH]c2cc(-c3nc(-c4ccccc4C)no3)ccc2c1=O,27.5,5.2,9.8,24.4
Oc1ccc(-c2nc3c4cnn(-c5ccc(Cl)cc5)c4ncn3n2)cc1,32.3*,1.2,nt,nt
COc1ccc(-c2cc(-c3ccc(OC)cc3)c3[n+](c2)CCC3)cc1,-4.0,11.7,6.0,-44.8
CN(C)C(=O)N1CCC(c2nc3ccc(-c4cccc(F)c4)cn3n2)CC1,-124.8,-4.1,0.7,0.1
Cc1ccc(Cc2nc(-c3ccc(=O)[nH]c3)no2)cc1,0.0,5.3,91.2*,-3.1
c1ccc(CCNc2nc3ccccc3s2)cc1,-8.9,-14.0,34.5*,-9.0
SMILES,USP17 inh,OTUD3 block,USP28 block,USP30 inh
O=C(Nc1cccnc1)c1ccc(Oc2ccccc2)cc1,-4.4,2.5,43.5*,19.3
O=C(CSc1ccc2nnc(-c3cccc(F)c3)n2n1)N1CCCc2ccccc21,62.6*,39.8*,44.5*,72.9*
O=C(Nc1nc2cc3c(cc2s1)OCCO3)C1CCCCC1,11.4,7.2,22.1,12.9
COc1ccc(C(=O)Nc2ccc(C)c(S(=O)(=O)N3CCCCCC3)c2)cc1,-5.6,-2.0,1.1,-8.7
Cc1coc2c(C)c3oc(=O)c(CCC(=O)N4CC[C@@]5(O)CCCC[C@H]5C4)c(C)c3cc12,4.1,-2.5,1.1,-3.3
COC(=O)c1ccc(NC(=O)CCC(=O)OCC(=O)c2cccc([N+](=O)[O-])c2)cc1,2.9,-0.3,0.0,1.1
CC(C)(C)c1cc(C(=O)N2CCOCC2c2ccn[nH]2)n[nH]1 (centres undefined),-14.4,-14.1,-20.6,-34.3
CNC(=O)c1c(Br)cnn1-c1ccc(C)cc1,38.7*,3.4,nt,nt
CCCCCCCCCC(CCCCCCCCCC(=O)O)O[C@H]1O[C@@H](COC(C)=O)[C@H](O)[C@@H](OC(=O)CC(=O)O)[C@H]1O (some centres undefined),33.0*,21.1,35.1*,47.0*
CC(C)n1nccc1-c1cncc(C2CCCN(S(=O)(=O)N(C)C)C2)n1 (centres undefined),-6.1,-6.8,-1.3,-13.0
O=c1c2ccccc2nc(CSc2nc3ccc4[nH]snc4c3n2)n1-c1ccccc1,51.4*,22.8,51.0*,37.5*
Cc1ccc(NC(=O)CSc2nnc(-c3cnccn3)n2Cc2ccco2)cc1,53.4*,-0.5,nt,nt
CCCCc1c(C)nc2nc(N(Cc3ccccc3)C(C)=O)[nH]n2c1=O,11.4,4.7,2.3,13.9
O=C(COc1cccc(-n2cnnn2)c1)Nc1ccc2c(c1)OCCO2,5.0,2.8,50.4*,14.4
Cc1cc(O)cc2c1C(=O)c1c(O)ccc(O)c1C2=O,-36.6,-97.5,-81.4,-385.1
CCN(Cc1ccccc1)S(=O)(=O)c1ccc(C(=O)Nc2sccc2C(N)=O)cc1,42.8*,0.5,nt,nt
Cc1ccc(Cl)cc1NC(=O)Cn1c(=O)n(CCC(=O)NC2CCCC2)c(=O)c2ccccc21,23.2,11.4,15.0,41.1*
CCC(C)[C@H](NC(=O)[C@H](C(C)C)N1C(=O)N2CCc3c([nH]c4ccccc34)[C@@]2(C)C1=O)C(=O)NC1CCCC1 (some centres undefined),3.6,-1.1,12.4,31.7*
O=C(NC1(O)C(=O)c2ccccc2C1=O)c1ccc(-c2csnn2)cc1,84.7*,-30.2,-0.2,32.1*
CCCCCCCC(=O)c1c(O)cc(O)cc1CC(=O)O,4.0,-2.3,7.8,-44.3
Cc1ccc(Nc2nc(N3CCN(c4ccc(F)cc4)CC3)nc3c2cnn3C)cc1,12.8,13.9,9.8,31.4*
Cc1cn[nH]c1CC1CCCN(C(=O)Cn2nnc3ccccc32)C1 (centres undefined),-8.5,-2.0,-5.4,2.2
O=C(NCc1ccccc1CN1CCCC1)c1cccc2cccnc12,2.5,-12.5,37.0*,-27.3
CCC(=O)N(C1CCOCC1)C1CCN(S(=O)(=O)c2cc(F)ccc2C)CC1,18.5,10.2,15.1,5.3
CCCCN1CC(C(=O)Nc2ccc(C(=O)Nc3cccc(Br)c3)cc2)CC1=O (centres undefined),24.0,-5.7,0.1,-1.6
SMILES,USP17 inh,OTUD3 block,USP28 block,USP30 inh
Nc1nc(/C=C/c2ccc(Cl)cc2)nc(-c2ccccc2O)n1,36.5*,4.1,-8.9,12.9
C[C@@]12CCc3occc3C1CCC13CC(CCC12)[C@@](O)(CO)C3 (some centres undefined),47.2*,15.9,1.6,31.6*
COc1ccc2cc(CNCCN3CCOCC3)c(=O)[nH]c2c1,-26.7,-20.4,-33.2,-146.7
CC(C(=O)N1CCC(O)CC1)N1CC2(CCOCC2)Oc2ccccc2C1=O (centres undefined),5.9,-4.3,-7.3,-6.7
CC(=O)Nc1ccc(NC(=O)Cc2csc(COc3ccc(C)cc3)n2)cc1,52.2*,16.3,nt,nt
Cc1cc(NC(=O)c2ccccn2)nn1Cc1ccccc1,1.7,2.1,14.5,3.4
CC(/C=C/C(=O)NO[C@@H]1O[C@H](CO)[C@@H](O)[C@H](O)[C@H]1O)=C\C(C)C(=O)c1ccc(N(C)C)cc1 (some centres undefined),42.7*,1.7,17.9,19.4
